Assay results published in paper PMC7819943, “Rice protein-binding microarrays: a tool to detect cis-acting elements near promoter regions in rice”.
Whole data set: some 35,000 sequences, median “fluorescence intensity (a.u.)” near 10,000, cut for the highest 2% near 52,000. What follows is part of a selection rich in the highest values, with near analogues and random picks from the rest.

These sequences were tested against T1, OsWOX13 (Oryza sativa, UniProt Q5QMM3 1-267) (assay: protein-binding microarray (RPBM); PBS, 2% BSA, 51.3 ng/ul salmon testes DNA, 50 uM zinc acetate, 200 nM TF, 25 C, 1 h; high values mean tight binding). Settings: protein: recombinant; tags: N-terminal polyhistidine and DsRed monomer fusion (pET32a); label: CyDye5-dUTP incorporated in the synthesized complementary strand; 3' TTTTT single-stranded linker to array surface; dsDNA, one strand shown.
T1 sequence: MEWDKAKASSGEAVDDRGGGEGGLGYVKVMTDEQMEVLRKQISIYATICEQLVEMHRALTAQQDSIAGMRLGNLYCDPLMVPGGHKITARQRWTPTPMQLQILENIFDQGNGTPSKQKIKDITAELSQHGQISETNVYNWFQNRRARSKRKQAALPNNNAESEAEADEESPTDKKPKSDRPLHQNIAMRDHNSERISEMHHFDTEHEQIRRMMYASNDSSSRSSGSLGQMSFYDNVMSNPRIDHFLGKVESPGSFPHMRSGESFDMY
Outline: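 Transcription factors were made in E. coli BL21-CodonPlus as N-terminal fusions to a polyhistidine tag and DsRed, then purified on Ni–NTA. After primer extension with Cy5-dUTP and blocking with 2% BSA, a custom Agilent array was exposed for 1 h at 25 °C to 200 nM protein in PBS, 2% BSA, salmon testes DNA and 50 µM zinc acetate. Washed arrays were scanned on an Axon 4000B, and the binding signal is per-feature fluorescence intensity in arbitrary units.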

Going from “TGACTCTTATTTAACGACTGATTGTTGTCAAGATAATGAACGGAGTCACCTAGTGCAG” to “CGTACAATATTAATTAAAGTGTTTAAGAAACAGAGACTAGCGGAGTCACCTAGTGCAG”, the binding signal falls from 3770 fluorescence intensity (a.u.) to 3740 fluorescence intensity (a.u.).

Going from “AAGGAAAATTAATAGCATACAGGCATGCATTTACGTACTTCGGAGTCACCTAGTGCAG” to “CCATGTGATTGACGATGCTCTTATTAACTTCTAACTTGACCGGAGTCACCTAGTGCAG”, the binding signal rises from 5500 fluorescence intensity (a.u.) to 47000 fluorescence intensity (a.u.).

Going from “GCTGACGTAGATAATCTTATGCTTTCAAATTTTACGATAGCGGAGTCACCTAGTGCAG” to “ACTTTCTGTCAATTAGCCATTAGGTCAGTAGCCCAAAGTCCGGAGTCACCTAGTGCAG”, the binding signal rises from 5670 fluorescence intensity (a.u.) to 24300 fluorescence intensity (a.u.).

Going from “TTCATGATATCAATTTATGAGCATCAAAAGATTACCATGCCGGAGTCACCTAGTGCAG” to “TCTGCTTAAAAGGATGATTAAATTTTAGATTAAAGTGGCGCGGAGTCACCTAGTGCAG”, the binding signal rises from 6980 fluorescence intensity (a.u.) to 10200 fluorescence intensity (a.u.).

Compared with “CTGATGATTAGATTTATCATGCTTCCGCGCTTCAAAAGGGCGGAGTCACCTAGTGCAG”, “TCAGATTAGTTGACTAGCAAGCTACTCCTAGTACAGGTTACGGAGTCACCTAGTGCAG” is lower in binding signal: 53400 fluorescence intensity (a.u.) for the first, 6290 fluorescence intensity (a.u.) for the second.

Going from “TAATTATTGACTAATATATTAATTAATATAATGTAATTTACGGAGTCACCTAGTGCAG” to “TGTTTATAACTGTAATGACATATAAGCACCACATAGGGGCCGGAGTCACCTAGTGCAG”, the binding signal falls from 22700 fluorescence intensity (a.u.) to 5560 fluorescence intensity (a.u.).

Compared with “ACAATTTGATTGCTTCCTTTCAACATTGTGGTTGGTGATCCGGAGTCACCTAGTGCAG”, “AGTTTTCTGTTCAATGATTTGGTTGAATCAAATTGTTCCTCGGAGTCACCTAGTGCAG” is lower in binding signal: 30500 fluorescence intensity (a.u.) for the first, 4400 fluorescence intensity (a.u.) for the second.

Going from “CTAATTAATTTGTTCCCTTAATTGGCACTTTGAATCTAAGCGGAGTCACCTAGTGCAG” to “CAGCCCTTAATTGAATTTGGCCCAGCTAGTTCCCGGGCCCCGGAGTCACCTAGTGCAG”, the binding signal falls from 58300 fluorescence intensity (a.u.) to 30600 fluorescence intensity (a.u.).

First: CCTTTTAATTGAAAAGCTCCTTATTGGCTTCCCACCTAAGCGGAGTCACCTAGTGCAG
Second: ATGTGTAAATTGAATTAATGGAGTTGGTTGTGAAATCGTTCGGAGTCACCTAGTGCAG
The binding signal of the first is higher: 46900 fluorescence intensity (a.u.) for the first, 25300 fluorescence intensity (a.u.) for the second.

Compared with “TTGTAAATGACTGATTTGGATGTGAATTAATCGTTGTTGTCGGAGTCACCTAGTGCAG”, “GGTGATTTGATTCAAATTCAATCCGATCCTTTGTTGGTTTCGGAGTCACCTAGTGCAG” is higher in binding signal: 28400 fluorescence intensity (a.u.) for the first, 53400 fluorescence intensity (a.u.) for the second.

First: GTATTGTGATTTGTGAATCAGTGAATATGTGAATGTGATTCGGAGTCACCTAGTGCAG
Second: GATTAATCCAATTGACTTTGATGAGGATGTGCCACTATTTCGGAGTCACCTAGTGCAG
The binding signal of the first is higher: 13200 fluorescence intensity (a.u.) for the first, 6820 fluorescence intensity (a.u.) for the second.

First: ATAAATGATTGGAGGATTTGTTGTGACTTTTCCACAATGTCGGAGTCACCTAGTGCAG
Second: GTTGATTGGGTAAATCATATGATCGTAATGTATTGTGAATCGGAGTCACCTAGTGCAG
The binding signal of the first is lower: 58200 fluorescence intensity (a.u.) for the first, 64600 fluorescence intensity (a.u.) for the second.

Going from “GACTGGGAGGATGAGGGGTGGGTGGGTGTGGCTGCTTCTGCGGAGTCACCTAGTGCAG” to “CGATCTAATTGTGAATCCTCTACCCTAGAGGACCTCCTATCGGAGTCACCTAGTGCAG”, the binding signal falls from 4110 fluorescence intensity (a.u.) to 4020 fluorescence intensity (a.u.).

Compared with “AGTTTTAGCCTAAATTGGGTAAATTATATTTTAACCGTAACGGAGTCACCTAGTGCAG”, “TCAGTAACATTATTGGTTAAATTTTAAATTTTGAATAGGCCGGAGTCACCTAGTGCAG” is lower in binding signal: 11600 fluorescence intensity (a.u.) for the first, 5870 fluorescence intensity (a.u.) for the second.

First: AATTGTTTGATTGAAATTAATGTACTCTTGAATGGATAAACGGAGTCACCTAGTGCAG
Second: GCTGACTAATTATGTAACAGGGGTCAAACAAGTAGGTGGACGGAGTCACCTAGTGCAG
The binding signal of the first is higher: 32600 fluorescence intensity (a.u.) for the first, 20400 fluorescence intensity (a.u.) for the second.

Going from “GGTAGAAATAAGGATTGATTGAGATTCACCTACCTTTTCTCGGAGTCACCTAGTGCAG” to “TCCACCGCGACATGTGATTGGAGGTAAGAGCATGTGAACCCGGAGTCACCTAGTGCAG”, the binding signal falls from 37500 fluorescence intensity (a.u.) to 5650 fluorescence intensity (a.u.).

Compared with “GCAGAAATGATTGCACTTCAATTATTGAGTAAAACAGATTCGGAGTCACCTAGTGCAG”, “CTTTGTAATTGGAGTCAATCAAATTGAATGATTTCCCTTTCGGAGTCACCTAGTGCAG” is higher in binding signal: 30000 fluorescence intensity (a.u.) for the first, 58900 fluorescence intensity (a.u.) for the second.

Going from “AAATGTGATTTTGTAATTTCCCCTTTGAATTTTCATCAAACGGAGTCACCTAGTGCAG” to “GAGATTGATTGCATATCAGAAGTAAATGATTTCAACAGATCGGAGTCACCTAGTGCAG”, the binding signal rises from 8970 fluorescence intensity (a.u.) to 54400 fluorescence intensity (a.u.).

Compared with “ATTGATTTGAATTCCAAATTTGTAATGATGTTGATCACCTCGGAGTCACCTAGTGCAG”, “GCTCCTGATTTGCCTGATCAGATCAACAGATTAGCATGATCGGAGTCACCTAGTGCAG” is lower in binding signal: 39400 fluorescence intensity (a.u.) for the first, 23600 fluorescence intensity (a.u.) for the second.

Going from “TAGGATTATGTTGGTGATGATGATGACTAGTGTGCCTGAACGGAGTCACCTAGTGCAG” to “ATAGTTAACAAAATTTGACAGCAAACTAAATGTAACCATTCGGAGTCACCTAGTGCAG”, the binding signal rises from 4220 fluorescence intensity (a.u.) to 27800 fluorescence intensity (a.u.).

Going from “TACCCATCACCAAAATTACCATAAACACAACATACTTAGGCGGAGTCACCTAGTGCAG” to “CAAAATTGAAAACTTCTTATTTGAAATTCAAAACTTTCAACGGAGTCACCTAGTGCAG”, the binding signal rises from 4380 fluorescence intensity (a.u.) to 10200 fluorescence intensity (a.u.).

First: CATATAAATTGACAACTTCTACTTAAACCTGACATGTGGGCGGAGTCACCTAGTGCAG
Second: ATATAAATTTGGAACAAATTCAACATCATGTTATCCTAGGCGGAGTCACCTAGTGCAG
The binding signal of the first is higher: 54500 fluorescence intensity (a.u.) for the first, 4060 fluorescence intensity (a.u.) for the second.

First: TAAATTGACAAATTCAACCTAGGCCTGGACTTATTTGGCGCGGAGTCACCTAGTGCAG
Second: AACTTATATAAGTTAAATTTAAACTTATATGTTTGTGGGGCGGAGTCACCTAGTGCAG
The binding signal of the first is higher: 57500 fluorescence intensity (a.u.) for the first, 4170 fluorescence intensity (a.u.) for the second.

For “TTGACTTAAATTATAATTTTAAACCATATATTATAATTGGCGGAGTCACCTAGTGCAG”, the binding signal was 31400 fluorescence intensity (a.u.).
